In the library only some 19% were active in any assay of this set; here they are far more common.
TDP1 cell CPT: DT40-hTDP1 cell growth loss with CPT. chicken DT40 Tdp1-/-;hTDP1 cells + 20 nM CPT, ATP luminescence, 48 h. Potency, µM (series often up to 46.2 µM), without a hit: at the top dose activity change, negative = growth inhibition, usual class: inhibitors. actives 12% (n = 420,000); also: nearly all actives have a fitted effect of over 55% in size
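Chicken DT40 Tdp1-/- cells complemented with human TDP1, 400 cells/well, exposed to compounds plus 20 nM camptothecin for at least 48 h at 37 C; viability read as ATP content by CellTiter-Glo luminescence.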
RORgamma inh: inhibitors of mouse ROR gamma transcriptional activity. P51450. actives 5.4% (n = 310,000). Drosophila S2 Gal4-RORgamma UAS-luciferase reporter, 20 h. Potency, µM (top dose mostly 53.6 µM), for inactives: at the top dose activity change, negative = inhibition, most hits filed as inhibitors; also: nearly all actives have a fitted effect of over 60% in size
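In this cell-based reporter format, copper sulfate (700 uM final) drives Gal4–ROR gamma fusion expression from a metallothionein promoter in Drosophila Schneider cells; compounds preincubated 1 hr, reporter read after 20 hr at ambient temperature.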
TDP1 block: inhibitors of human tyrosyl-DNA phosphodiesterase TDP1 | recombinant TDP1, AlphaScreen DNA substrate cleavage | Potency, µM (series often up to 130 µM), for the others: top-dose activity change, negative = inhibition, actives largely listed as inhibitors | actives 0.28% (n = 350,000) | AID 485290; also: nearly all actives have a fitted effect of over 40% in size
Target sequence (Q9NUW8 whole entry, looked up): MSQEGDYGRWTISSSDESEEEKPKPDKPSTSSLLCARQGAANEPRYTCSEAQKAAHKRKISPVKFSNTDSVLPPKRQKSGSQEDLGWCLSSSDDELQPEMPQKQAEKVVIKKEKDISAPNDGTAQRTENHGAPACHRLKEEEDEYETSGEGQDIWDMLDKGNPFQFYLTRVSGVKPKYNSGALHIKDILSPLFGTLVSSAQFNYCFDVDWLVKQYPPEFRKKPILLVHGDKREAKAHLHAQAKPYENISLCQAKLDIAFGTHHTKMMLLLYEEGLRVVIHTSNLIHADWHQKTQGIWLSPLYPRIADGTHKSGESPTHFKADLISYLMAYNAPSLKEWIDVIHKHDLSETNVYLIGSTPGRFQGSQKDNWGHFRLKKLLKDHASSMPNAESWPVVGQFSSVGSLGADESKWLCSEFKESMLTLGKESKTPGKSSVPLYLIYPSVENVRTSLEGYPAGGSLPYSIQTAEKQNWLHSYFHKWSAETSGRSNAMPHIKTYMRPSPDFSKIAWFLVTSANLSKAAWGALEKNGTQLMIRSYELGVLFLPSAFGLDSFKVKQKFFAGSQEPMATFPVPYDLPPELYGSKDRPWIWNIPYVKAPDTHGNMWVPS
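Steps: enzyme plus compound, 15 min RT; add biotin/phosphotyrosine-FITC oligonucleotide (15 nM final), react 5 min; add donor/acceptor beads (10 ug/ml final), 10 min; read AlphaScreen. Tdp1 at 1 nM final.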
VP16 counter: counter-screen for ROR gamma inhibitors: Gal4-VP16 reporter. Drosophila S2 Gal4-VP16 UAS-luciferase, luminescence, 20 h. Potency, µM (series often up to 53.6 µM), for inactives: at the highest dose activity, negative = inhibition, actives largely listed as inhibitors. actives 3.5% (n = 310,000);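 also: Gal4-VP16 expression switched on by copper sulfate through the metallothionein promoter; nearly all actives have a fitted effect of over 50% in size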
DT40 TDP1 no CPT: qHTS for Inhibitors of human tyrosyl-DNA phosphodiesterase 1 (TDP1): qHTS in cells in absence of CPT | DT40 Tdp1-/- hTDP1 cells, no CPT, ATP luminescence, 48 h | Potency, µM (top dose mostly 46.2 µM), inactives show top-dose activity change, negative = growth inhibition, actives largely listed as inhibitors | actives 15% (n = 420,000) | AID 686978, 2013; also: nearly all actives have a fitted effect of over 55% in size
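Camptothecin absent (DMSO only). Human TDP1-complemented DT40 knockout cells, 400 cells/well, 37 °C for minimum 48 hr; ATP measured via CellTiter-Glo, 30 min dark incubation, luminescence.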
* marks the source's active call; other numbers are inactive results; ? = inconclusive; / = no result given; [ ] = another dose, or the depositor's remark. Calls follow the shape of the dose curve; as a rule, active = well fitted curve in the direction sought with a large enough effect; inconclusive = small, poorly fitted or top-dose-only effect, or another doubt; inactive = no such curve, though single readings can be large; an effect the other way counts as inactive or inconclusive. % is scaled to controls: 0 for no effect and ±100 for the full control effect; potency is read from the fitted curve at half-maximal effect.

SMILES	TDP1 cell CPT	RORgamma inh	TDP1 block	VP16 counter	DT40 TDP1 no CPT
COc1ccc(CN([C@H](C)CO)S(=O)(=O)N(Cc2ccccc2)[C@H](CO)C(C)C)cc1	35.5µM*	/	-0.3%	/	16.4µM*
N=C(N)c1ccc(OCCCOc2ccc(C(=N)N)cc2)cc1	6.68µM*	/	/	/	6.68µM*
O=C(CC1C(=O)NCCN1Cc1ccc(F)cc1)NCCOc1cccnc1 (configuration not stated)	5.3%	-6.4%	/	-8.3%	2.7%
COc1ccccc1CCNc1ncnc2c1nnn2C	-12.5%	/	-5.2%	/	-28.3%
CCc1ccc(NCc2cc3c(C)nn(-c4ccccc4)c3[nH]c2=O)cc1	20.6µM*	-44.1%	8.8%	-5.4%	12.6µM*
CC(C)OCCCn1c(SCC(N)=O)nc2c(sc3ccccc32)c1=O	20.6µM*	/	2.5%	/	?
Cc1nonc1C(=O)N/N=C/c1ccncc1	4.5%	-25.9%	0.0%	16.7%	9.7%
Cc1ccc(OCc2n[nH]c(=S)n2-c2ccc(Cl)cc2)cc1	-0.4%	-38.0%[1.91 µM]	/	3.16µM*	-18.0%
COc1ccc2nc(Nc3nc(CSc4nnc(C)s4)cc(=O)[nH]3)nc(C)c2c1	/	-7.3%	-2.6%	-3.0%	/
CC(CN(C)C)CN1c2ccccc2Sc2ccc(C(F)(F)F)cc21 (configuration not stated)	?	10.9%	/	-7.1%	16.8µM*
O=C(/C=C/c1ccc(S(=O)(=O)NCc2ccco2)cc1)NCc1ccccc1Cl	?	?	0.0%	-9.0%	18.4µM*
CCOc1cccc(C=NCCc2ccc(OC)c(OC)c2)c1O	-10.9%	?	3.6%	-14.5%	-4.7%
COc1ccc(CNC(=O)Nc2nc(C(N)Cc3ccc(Cl)cc3)cs2)cc1 (configuration not stated)	23.1µM*	/	/	/	18.4µM*
CC(C)(C)c1cc(Cl)ccc1OCCOCCN1CCCC1	?	-0.4%	3.1%	0.9%	13µM*
CCN(CC)S(=O)(=O)c1ccc(OC(C)C)c(NC(=O)c2c3c(nc4ccccc24)CCN(Cc2ccccc2)C3)c1	13µM*	25.5%	5.6%	5.4%	11.6µM*
O=C(O)/C=C/C(=O)NCC1CCC(CNC(=O)/C=C/C(=O)O)CC1 (configuration not stated)	-34.2%	-9.7%	/	-3.3%	-9.2%
Cc1ccc(NC(=O)CN2CCCN(S(=O)(=O)c3ccc(Br)s3)CC2)cc1	18.4µM*	21.5%	2.3%	-1.7%	18.4µM*
CCc1nccn1CCC(=O)N1CCCC(Nc2ccc(C(C)C)cc2)C1 (configuration not stated)	?	-5.9%	6.3%	5.9%	18.4µM*
CCN1CCN(C(=O)c2ccccc2N(Cc2ccccc2)S(=O)(=O)c2ccc(C)cc2)CC1	?	-13.8%	7.9%	7.0%	16.4µM*
COc1ccc(NC(=O)CN(c2ccc(OC)c(Cl)c2)S(=O)(=O)c2ccccc2)c(OC)c1	?	?	/	-10.7%	23.1µM*
O=C(O)c1ccccc1NS(=O)(=O)c1cccc2cccnc12	-7.6%	-17.3%	0.0%	3.9%	-15.2%
CCCCCC(=O)Nc1cc(S(=O)(=O)N2CCOCC2)ccc1N1CCN(C)CC1	-11.4%	4.7%	4.8%	0.6%	0.3%
COc1ccccc1CN1CC[C@@]2(CCCN(C(C)=O)C2)C1	11.5%	-6.6%	/	-0.9%	-1.9%
COc1ccccc1NC(=O)CSc1nc2ccccc2c(=O)n1C	14.6µM*	43.7%	/	?	9.2µM*
Cc1nc2c(OCC(=O)c3ccc(F)cc3)cccn2c1N(C)Cc1cccs1	-22.1%	/	/	/	-8.1%
SMILES	TDP1 cell CPT	RORgamma inh	TDP1 block	VP16 counter	DT40 TDP1 no CPT
Cc1ccc(-n2nc(C)c3c2OC(N)=C(C#N)C3c2ccccc2F)cc1 (configuration not stated)	?	1.4%	11.3%	-3.1%	-28.7%
O=S(=O)(Oc1ccc(Cl)cc1)c1cccc2cccnc12	5.6%	33.2%	2.7%	3.1%	?
COc1cccc(-c2cnc(-c3ccncc3)nc2C2CCN(C(=O)Cc3csc(C)n3)CC2)c1	-1.8%[9.04 µM]	/	/	/	?
Cc1ccc(OCC(=O)Nc2ccc(Cl)cc2)c(-n2nc3ccccc3n2)c1	-29.9%	2.9%	0.0%	2.0%	?
Clc1ccccc1-c1nc(NC2CCNCC2)c2ccccc2n1	10.3µM*	17.6%	/	-4.0%	25.9µM*
O=C(N[C@@H](Cc1ccccc1)C(=O)N1CCC2(CC1)NCCc1[nH]cnc12)c1cccc(F)c1	?	4.5%	2.6%	1.0%	?
Cc1ccc(Cl)cc1N(C(=O)c1csnn1)C(C(=O)NC1CCCC1)c1ccco1 (configuration not stated)	0.3%	-29.5%	-2.7%	5.6%	-11.7%
OC(c1ccc(F)cc1)c1ncc(-c2ccccc2F)[nH]1 (configuration not stated)	-36.6%	/	/	/	-13.7%
Cc1ccccc1-c1nc(NC2CCNCC2)c2ccccc2n1	13µM*	0.2%	3.0%[56.1 µM]	18.3%	11.6µM*
C=CC(=O)NC1CC2CCC1(C)C2(C)C (configuration not stated)	-1.3%	6.1%	-1.3%	0.6%	-17.7%
CCCCCC(=O)NNC1=NCC(Cc2cccc(Cl)c2)S1 (configuration not stated)	-36.9%	0.794µM*	4.8%	5.01µM*	?
CC(=O)NCCOc1ccc2oc3ccccc3c2c1	?	13.1%	3.1%	18.4%	?
CCCCOC(=O)C1=C(C)Nc2ncnn2C1c1cc(OC)ccc1OC (configuration not stated)	-1.3%	-21.3%	3.8%	5.0%	-3.7%
COc1ccc(Cl)cc1NC(=O)NC1CCCCC1	-13.5%	4.5%	0.5%	-5.5%	?
Cc1cc(Nc2ccccc2)n(-c2ccccc2)n1	-17.6%	-5.6%	5.5%	11.1%	?
CCc1sc(C(=O)N2CCN(S(C)(=O)=O)CC2)cc1Br	-1.6%	-23.5%	2.8%	5.9%	-9.4%
CCc1nc2ccc(C(=O)NCCCN3CCCC3=O)cn2c1N(C)C(=O)C1CCCCC1	?	/	/	/	-22.3%

Screens deposited in PubChem BioAssay by National Center for Advancing Translational Sciences (NCATS).
